M1 PAM – positive allosteric modulators of human M1 muscarinic receptor | hit rate 0.088% among 360,000 | P11229 | CHO-K1 hM1, Fluo-8 calcium fluorescence, ACh EC20; 0% = ACh EC20, 100% = maximal ACh | activation, % at 3 µM; in the data active = activation above about 19%, passing the limit was not always enough
CHRM1 antagonist – blocks human M1 muscarinic receptor. inhibition, % at 3 µM. hit rate 1.3% among 360,000. P11229. CHO-K1 hM1, Fluo-8 calcium fluorescence, ACh EC80 antagonist;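 active = percent inhibition above its own plate's cutoff, namely the mean of that plate's compound wells plus 3 SD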;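 also: peak over basal fluorescence ratio during 140 s after agonist addition; 0% = ACh EC80 plus DMSO and 100% = DMSO alone without agonist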
M1 ag – activates human CHRM1 receptor | hit rate 0.33% among 360,000 | P11229 | CHO-K1 hM1, Fluo-8 calcium fluorescence, agonist mode; 0% DMSO, 100% acetylcholine EC100 | AID 588814 | activation, % at 3 µM;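 active = activation above the run's mean compound activation plus 3 SD, cut at about 16% in these data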;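 also: peak over basal fluorescence ratio within a 140 s kinetic read after compound addition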
SKN-1 inh – blocks SKN-1 activity in C. elegans | C. elegans VP596 Pgst-4::GFP/RFP ratio, acrylamide-induced, 24 h | inhibition, % at 21.8 µM | hit rate 0.49% among 360,000 | AID 624304;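 active = interference check ratio from 0.5 to 1.5 plus GFP to RFP signal ratio inhibition reaching or exceeding a fixed threshold, cut at about 30% in these data, passing the limit was not always enough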
ATG4B inh – blocks human ATG4B protease cleavage of LC3 substrate; Q9Y4P1; inhibition, % at 8.33 µM; hit rate 0.51% among 340,000; ATG4B cleavage of LC3-PLA2, NBD-HPC fluorescence, 1 h; AID 504462; in the data active = inhibition above about 40%
Target sequence (Q9Y4P1 whole entry, looked up): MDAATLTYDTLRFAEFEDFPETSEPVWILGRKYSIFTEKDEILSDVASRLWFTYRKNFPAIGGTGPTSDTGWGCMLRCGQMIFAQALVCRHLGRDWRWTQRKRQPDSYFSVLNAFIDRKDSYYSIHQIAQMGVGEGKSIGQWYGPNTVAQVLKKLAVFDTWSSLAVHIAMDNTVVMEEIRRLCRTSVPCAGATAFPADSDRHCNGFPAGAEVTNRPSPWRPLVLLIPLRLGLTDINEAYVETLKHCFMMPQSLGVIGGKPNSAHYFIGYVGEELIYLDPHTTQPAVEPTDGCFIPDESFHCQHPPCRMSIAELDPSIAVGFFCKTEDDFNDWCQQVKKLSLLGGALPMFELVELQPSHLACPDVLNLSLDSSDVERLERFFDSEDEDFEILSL
Myeloid diff MLP – compounds promoting myeloid differentiation | calls only at 10 µM | hit rate 1% among 360,000 | ER-HoxA9 myeloid progenitors, lysozyme-GFP differentiation, flow cytometry;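 active = normalized GFP-positive differentiation at or above the plate's own cutoff, the solvent-only control mean plus 3 SD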;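 also: cells exposed to compound for four days before flow analysis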
Myeloid diff CP1 – myeloid differentiation induction; ER-HoxA9 myeloid progenitors, GFP/Mac1 double-positive flow; calls only; shares compounds with Myeloid diff MLP; hit rate 2% among 2,300;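 active = share of green or green-and-red cells above 9 and 9% in run 1 or 4 and 3% in run 2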
GFP autofluor – flagged as fluorescent in myeloid differentiation counter-screen; shares compounds with Myeloid diff MLP; ER-HoxA9 myeloid progenitors, no estrogen, GFP autofluorescence flow cytometry; vehicle wells 0%, positive control 100%; fluorescence response, % (test concentration not listed); hit rate 7.4% among 2,300; AID 651707;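 active = over 5% cells positive for green fluorescent reporter, or over 2% positive for both it and APC stain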;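 also: range taken on the double positive population between DMSO and positive control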
* marks the source's active call; other numbers are inactive results; i = inactive; u = inconclusive; x = no result given; + = active, no number. This is a sample that favours compounds with a hit; in the whole collection about 3.5% have one here.

SMILES	M1 PAM	CHRM1 antagonist	M1 ag	SKN-1 inh	ATG4B inh	Myeloid diff MLP	Myeloid diff CP1	GFP autofluor
N#C/C(=C/C1=C(N2CCOCC2)C(=C/c2cccc([N+](=O)[O-])c2)/CC1)C(=O)Nc1ccccc1F	-2.1	-2.0	0.4	82.7	3.9	+	i	45.7*
O=C(Nc1ccc(C(=O)N2CCOCC2)cc1)C1CCC1	4.4	-8.7	-1.6	-16.4	-1.2	i	x	x
CCOC(=O)NN=C1CCC(c2ccccc2)CC1 (centres undefined)	6.2	-7.5	2.5	14.0	2.4	i	x	x
Cc1ccc2cccc(NC(=S)NC(=O)c3ccccc3)c2n1	-1.8	5.5	-4.1	15.1	-7.8	i	i	0.6
Cc1ccc(Nc2nc3ccccc3c(=O)s2)cc1C	3.3	-0.7	-6.4	-7.6	5.1	i	x	x
COC(=O)c1ccc(NC(=O)Nc2ccccc2C)cc1	5.5	3.8	5.0	-3.0	-1.1	i	i	0.6
CC(C)CC(=O)c1c[nH]c(C(=O)NCCc2ccccn2)c1	5.0	-2.9	-1.6	5.1	1.7	i	i	0.0
Cc1ccc(CNc2nc(NCC3CC3)nc3ccsc23)c(C)c1	-1.1	18.2	3.4	1.4	x	+	i	0.0
NC(Cc1ccc(Cl)cc1)c1csc(NC(=O)NCC2CCCCC2)n1 (centres undefined)	-0.4	25.5	6.4	4.6	x	+	i	1.0
N#CC(C#N)=C1C=C2C=C(N3CCCCC3)CCC2CC1 (centres undefined)	x	x	x	x	-274.4	x	x	x
COc1ncnc2c1ncn2CCCN1CCN(c2ncccn2)CC1	-0.3	0.7	-8.9	-7.5	x	i	x	x
Cc1cc(C)nc(SCc2ccc(C(=O)N/N=C/c3ccccn3)cc2)n1	0.4	11.0	2.1	4.7	-5.0	i	i	0.4
Cc1cc(C(=O)NC2CCCc3c2cnn3-c2cccc(C)c2C)n(C)n1 (centres undefined)	-7.0	34.5*	2.9	7.0	16.9	+	i	0.0
CCN1CCCC(OC(=O)c2cc(-c3ccccc3Cl)nc3ccccc23)C1 (centres undefined)	-6.4	-2.7	-10.4	-3.0	14.4	i	x	x
N#Cc1cc(C#N)c(SCC(=O)N2CC(=O)Nc3ccccc32)nc1N	7.3	-3.2	-0.2	4.7	4.9	i	i	0.9
COc1ccc(Cl)cc1Cn1c(C)c(C(=O)NCc2cccc(C(F)(F)F)c2)sc1=O	4.4	-16.8	-5.5	9.1	x	i	x	x
CCNC(=O)C1CCCN(C(=O)c2ccc3c(c2)OCO3)CC1 (centres undefined)	3.6	-5.2	-1.0	6.9	x	i	x	x
CCOC(=O)Cn1c2c(c(=N)c3ccccc31)CCC2	-3.9	20.2	-3.5	5.8	-5.2	+	i	0.0
CSc1ccccc1NC(=O)Nc1ccc(Cl)cc1	-7.4	-0.2	-4.1	16.2	15.8	i	i	0.0
COCCNS(=O)(=O)c1ccc(C)c(C)c1C	9.8	-4.1	-7.5	-4.4	3.9	i	x	x
O=C(NN=C1CCCC1)c1sc2ccccc2c1Cl	4.7	-0.6	1.9	22.4	-0.4	i	x	x
COc1cc(OC)cc(C(=O)NCC(=O)NC(C)CCc2ccccc2)c1 (centres undefined)	2.8	-0.3	-2.3	2.5	-3.4	i	x	x
O=C(N/N=C/c1ccncc1)c1ccccc1OCc1ccc(Br)cc1	-9.6	2.8	-7.1	4.4	-13.1	i	i	0.0
N#CC1=C(N)Oc2cc(O)c(Cl)cc2C1c1cccnc1 (centres undefined)	9.8	-11.0	6.8	-1.5	1.1	i	x	x
C=C1[C@@H](O)[C@H](CC(C)C)N(Cc2ccccc2Br)S1(=O)=O	10.2	-8.6	-8.6	19.6	7.8	i	x	x
SMILES	M1 PAM	CHRM1 antagonist	M1 ag	SKN-1 inh	ATG4B inh	Myeloid diff MLP	Myeloid diff CP1	GFP autofluor
O=C1/C(=C\c2ccccc2)SC(=S)N1CCC(=O)N1CCCCC1CCO (centres undefined)	-10.5	13.2	0.2	5.3	7.5	u	x	x
CCCCCN(C(=O)CCC(=O)OCc1ccc(Cl)cc1Cl)c1c(N)n(CCCC)c(=O)[nH]c1=O	-2.7	-5.0	-2.1	3.2	-2.5	i	x	x
CS(=O)(=O)c1ccc(Cl)c(NC(=O)COC(=O)CCN2C(=O)C3CC=CCC3C2=O)c1 (centres undefined)	6.2	-9.9	-3.3	11.8	0.3	i	x	x
CCO[C@H]1OC(C(=O)O)=C[C@@H](c2ccccc2)[C@@H]1CCCO	14.7	-9.8	6.4	1.1	7.7	i	i	0.0
COc1ccc(C[C@@H]2CN3C(=NC[C@@H]3C)N2CCNC(=O)c2ccc(C)c(Br)c2)cc1	-37.3	40.5*	-12.9	-17.4	-0.4	+	i	0.0
O=C(Nc1ccccc1N1CCOCC1)c1cccc2c(Br)cccc12	5.5	-5.7	-4.9	17.2	10.4	+	i	0.0
C=CCN1C(=O)C(O)(CC(=O)c2ccc(OC)cc2OC)c2cc(Br)ccc21 (centres undefined)	0.6	-17.4	-8.8	13.0	-2.5	i	i	0.0
CN(Cc1nc(-c2cnccn2)no1)Cc1n[nH]c2c1CCCC2	10.0	4.8	-0.6	2.3	14.8	i	x	x
O=C(CCc1nnc(Cc2c[nH]c3ccccc23)o1)NCC1CC12CCCCC2 (centres undefined)	7.8	-13.6	-5.2	-5.3	0.4	i	i	0.6
Cc1cc(NC(=O)CN2CCC(n3nnc4cc(C(F)(F)F)ccc43)CC2)no1	4.9	-26.0	-4.2	-1.6	-1.3	+	i	0.0
CCC(C)/C(C)=N/NC(=O)c1ccc(CSc2nc3ccccc3s2)cc1 (centres undefined)	2.1	2.9	4.1	0.1	1.6	i	i	6.1*
CCS(=O)(=O)N1CCC(C(=O)NCc2ccccc2OC)CC1	-8.0	9.1	-2.0	7.3	-0.5	+	i	0.0
CC[n+]1c(C)cc(C)n1-c1ccccc1	-3.4	7.2	-6.8	0.9	3.1	i	i	0.0
CCc1nc2ccc(C(=O)NCCc3ccc(OC)cc3)cc2nc1CC	-10.7	4.4	-8.3	19.0	-10.6	i	i	0.2
COc1cccc(C=Nc2cccc3c(=O)[nH][nH]c(=O)c23)c1O	4.3	-8.3	-1.0	-9.0	-0.1	+	i	0.0

Source: PubChem BioAssay (several laboratories)
